Only some compounds are listed: those with a hit (about 3.5% of all), similar ones and a draw of the others.
TEAD-YAP block: TEAD-YAP interaction inhibition; HEK-TIYL cells, TEAD-Gal4/YAP UAS-luciferase luminescence; inhibition, % at 9.12 µM; actives 1.4% (n = 640,000); AID 1259422; in the data active = inhibition above about 32%
FBW7 activator: activators of human E3 ligase FBW7; AlphaScreen FBW7–phospho-cyclin E peptide binding, activator screen; normalized activity (activation), % at 26.1 µM; actives 0.13% (n = 650,000); in the data active = normalized activity above about 1.9%;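 note: purified mutant Fbw7 with reduced substrate affinity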
MITF inh: blocks human microphthalmia-associated transcription factor; O75030; inhibition, % at 2.6 µM; actives 0.91% (n = 650,000); AID 1259374; AlphaScreen MITF homodimerization, bead proximity signal; in the data active = inhibition above about 50%
GPR151 activ: activators of human GPR151 | actives 1% (n = 650,000) | PathHunter beta-arrestin GPR151 cells, luminescence | activation, % at 11.2 µM | AID 1508602; in the data active = activation above about 4.9%
Target sequence (Q8TDV0 whole entry, looked up): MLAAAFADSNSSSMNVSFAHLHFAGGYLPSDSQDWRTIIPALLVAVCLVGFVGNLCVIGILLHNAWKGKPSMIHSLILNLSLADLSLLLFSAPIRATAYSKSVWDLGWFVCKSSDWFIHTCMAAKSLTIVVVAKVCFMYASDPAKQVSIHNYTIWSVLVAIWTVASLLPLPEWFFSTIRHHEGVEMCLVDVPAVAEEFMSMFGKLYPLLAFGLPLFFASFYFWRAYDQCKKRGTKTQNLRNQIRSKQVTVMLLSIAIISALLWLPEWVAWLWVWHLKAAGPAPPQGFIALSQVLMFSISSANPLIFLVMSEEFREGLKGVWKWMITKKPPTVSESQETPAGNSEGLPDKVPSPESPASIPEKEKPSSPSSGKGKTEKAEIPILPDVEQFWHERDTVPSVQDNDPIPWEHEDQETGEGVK
MITF confirm: human MITF inhibition, confirmation; shares compounds with MITF inh; AlphaScreen MITF homodimerization, biotin/His-MITF beads; inhibition, % at 2.6 µM; actives 16% (n = 4,700); AID 1259372;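 active = inhibition above a cutoff derived from the DMSO control wells, cut at about 28% in these data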;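 note: inhibitors lower the bead chemiluminescence by keeping MITF from dimerizing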
AlphaScreen DR: counter-screen: compounds optically interfering with AlphaScreen; shares compounds with MITF inh; AlphaScreen optical interference counterscreen, cell-free; IC50, µM; actives 6% (n = 480); AID 1259373; call rule not given here
AlphaScreen intf2: counter-screen: compounds optically interfering with AlphaScreen. shares compounds with MITF inh. LysRS AlphaScreen counterscreen, signal interference, triplicate. inhibition, % at 2.6 µM. actives 7.6% (n = 4,700). AID 1259376;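 active = inhibition above a cutoff derived from the DMSO control wells, cut at about 30% in these data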
A number is an active result; . = inactive; / = not tested or not shown; ! = a repeat was not active.

SMILES	TEAD-YAP block	FBW7 activator	MITF inh	GPR151 activ	MITF confirm	AlphaScreen intf2	others
COc1ccc(C(=O)NCC(c2cccn2C)N2CCN(C)CC2)c(OC)c1OC (stereo unspecified)	.	.	.	.	/	/
CNS(=O)(=O)c1cccc(C(=O)OCC(=O)c2cc(C)n(Cc3ccco3)c2C)c1	.	.	.	.	/	/
COc1cc(CN2CCN(C3CCCCC3C)CC2)cc(OC)c1OC (stereo unspecified)	.	.	73.8	.	.	.
Cc1cc(CSC(=N)N)c(O)c(C)n1	.	.	65	.	82	.	AlphaScreen DR=.
O=C(Cc1ccccc1)Nc1cc(C(=O)O)cc(C(=O)O)c1	.	.	.	.	/	/
O=C(C1=C(O)C(=O)N(c2nccs2)C1c1cccs1)c1cccs1 (stereo unspecified)	.	.	.	.	/	/
CCOc1ccc(C(=O)NCC2(c3cccs3)CC2)cc1	.	.	52	.	.	.
Cc1nc(C(C)NC2CCN(c3cccc(NC(=O)c4ccncc4)c3)CC2)cs1 (stereo unspecified)	.	.	.	.	/	/
COc1ccc(OC)c(CN2CCN(C/C=C/c3ccccc3)CC2)c1	.	.	80.5	.	.	.
Cc1cc(NC(=O)C(C)NCc2cccs2)no1 (stereo unspecified)	.	.	54	.	.	.
CC1CN(c2ccc([N+](=O)[O-])cc2C#N)CC(C)O1 (stereo unspecified)	.	.	.	.	/	/
CCOC(=O)C1C(=O)CC(C)(O)C(C(=O)OCC)C1c1ccc(N(C)C)cc1 (stereo unspecified)	.	.	.	.	/	/
OC(CNCCCn1ccnc1)COc1ccccc1 (stereo unspecified)	.	.	75.1	.	.	.
COc1cc(CN2CCN(c3ccccn3)CC2)ccc1O	.	.	54	.	.	.
CCOC(=O)c1ccc(NC(=O)CC2C(=O)N(c3ccc(F)cc3)C(=S)N2CCc2ccc(OC)c(OC)c2)cc1 (stereo unspecified)	.	.	72!	.	.	.
CC1NC(=O)NC1CCCCCC(=O)OCN1C(=O)c2ccccc2C1=O (stereo unspecified)	.	.	118.5	.	116.7	98.6
C/C(=N\Nc1ccc(C(F)(F)F)cn1)c1ccccn1	86.6	.	57.9	.	.	35.3
COc1cc(CN2CCN(C(=O)CC(C)C)CC2)cc(OC)c1	.	.	53	.	.	.
CCc1ccc(N2CC(C(=O)NC3CC3)CC2=O)cc1 (stereo unspecified)	.	.	.	.	/	/
COc1ccccc1CNc1ccc2c(c1)nc(C)n2Cc1ccccc1	.	.	.	.	/	/
COc1cc(N2CCOCC2)ccc1Nc1cc(Nc2ccccc2C(N)=O)c(C(F)F)cn1	.	.	.	.	/	/
CCCCc1nc2ccccc2c(NC(=O)CN2CCN(C(=O)c3ccccc3)CC2)c1CCC	.	.	62	.	.	.
COCCNC(=O)c1cnc2scc(C)n2c1=O	.	.	75.6	.	.	.
CC1(C)N=C(N)N=C(N)N1c1ccc(F)cc1	.	.	.	.	/	/
CCNc1nc(NCCOc2ccccc2)c2ncn(C3CCCCC3)c2n1	.	.	54.2	.	.	.
SMILES	TEAD-YAP block	FBW7 activator	MITF inh	GPR151 activ	MITF confirm	AlphaScreen intf2	others
O=C(NCCc1ccccn1)C1CC12CCN(C(=O)c1scc3c1CCCC3)CC2 (stereo unspecified)	.	.	.	.	/	/
COc1cccc(OC)c1C(=O)N1CCN(Cc2ccccc2[N+](=O)[O-])CC1	.	.	56	.	.	.
CCC(C)CNC(=O)C1CCN(C2CCN(Cc3cccc(C)n3)CC2)CC1 (stereo unspecified)	.	.	.	.	/	/
C/C(CC(=O)Nc1ccccc1)=N\NC(=O)CC#N	.	.	57.2	.	60.7	34.7
Cc1ccc(S(=O)(=O)N2CCN(Cc3cccnc3)CC2)cc1	.	.	83.1	.	.	.
Cc1cc(C)nc(SCc2cc(=O)c(OC(=O)Cc3cccc4ccccc34)co2)n1	.	.	.	.	/	/
COC1=C(OC)C(=O)C(C/C=C(\C)CC/C=C(\C)CC/C=C(\C)CC/C=C(/C)CC/C=C(\C)CC/C=C(\C)CC/C=C(\C)CC/C=C(\C)CC/C=C(\C)CCC=C(C)C)=C(C)C1=O	.	.	.	.	/	/
COc1cc(C)ccc1OCCOCCN1CC(C)OC(C)C1 (stereo unspecified)	.	.	56.5	.	.	.
